These results are taken from publication PMC11006913.

What all share (assay): PBM; 200 nM protein, PBS
Holding throughout (conditions): dsDNA, one strand shown

Test [1] has as its target HESX1 (Homo sapiens, UniProt Q9UBX0 95-180, R165K).
In test [2] the target is HOXB4 (Homo sapiens, UniProt P17483 148-234).
Test [3] deals with SHOX (Homo sapiens, UniProt O15266 103-189).
Test [4] deals with HESX1 (Homo sapiens, UniProt Q9UBX0 95-180).
The next test has as its target HOXA4 (Homo sapiens, UniProt Q00056 201-287, R217L).
The target in test [5] is HOXB4 (Homo sapiens, UniProt P17483 148-234, V174I).
Sequence of HOXB4 (Homo sapiens, UniProt P17483 148-234, V174I) (P17483 148-234 V174I): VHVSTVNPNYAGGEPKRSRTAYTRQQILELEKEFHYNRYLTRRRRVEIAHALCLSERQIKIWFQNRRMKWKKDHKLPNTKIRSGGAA
Test [6] addresses ALX1 (Homo sapiens, UniProt Q15699 118-204, L144V).
The target of test [7] is ALX3 (Homo sapiens, UniProt O95076 139-225, N203Q).
Sequence of ALX3 (Homo sapiens, UniProt O95076 139-225, N203Q) (O95076 139-225 N203Q): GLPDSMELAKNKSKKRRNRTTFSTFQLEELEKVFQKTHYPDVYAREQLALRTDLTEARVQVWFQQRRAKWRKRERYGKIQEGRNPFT
The target in test [8] is SHOX (Homo sapiens, UniProt O15266 103-189, R173C).
Sequence of SHOX (Homo sapiens, UniProt O15266 103-189, R173C) (O15266 103-189 R173C): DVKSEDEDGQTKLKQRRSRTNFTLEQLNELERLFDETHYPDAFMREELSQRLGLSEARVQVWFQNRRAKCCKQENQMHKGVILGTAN
In test [9] the target is ALX1 (Homo sapiens, UniProt Q15699 118-204, L144R).
Sequence of ALX1 (Homo sapiens, UniProt Q15699 118-204, L144R) (Q15699 118-204 L144R): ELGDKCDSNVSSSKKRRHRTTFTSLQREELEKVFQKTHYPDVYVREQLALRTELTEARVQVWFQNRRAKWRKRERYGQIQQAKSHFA
Test [10] has as its target ALX3 (Homo sapiens, UniProt O95076 139-225).
The target in test [11] is PROP1 (Homo sapiens, UniProt O75360 56-141).
Sequence of PROP1 (Homo sapiens, UniProt O75360 56-141) (O75360 56-141): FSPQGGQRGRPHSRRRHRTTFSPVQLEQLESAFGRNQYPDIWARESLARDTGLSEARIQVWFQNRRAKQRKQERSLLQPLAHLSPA
The target of test [12] is HESX1 (Homo sapiens, UniProt Q9UBX0 95-180, R109Q).
Sequence of HESX1 (Homo sapiens, UniProt Q9UBX0 95-180, R109Q) (Q9UBX0 95-180 R109Q): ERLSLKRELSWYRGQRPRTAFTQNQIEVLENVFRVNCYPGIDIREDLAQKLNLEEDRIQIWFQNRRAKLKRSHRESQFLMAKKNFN
Test [13] has as its target PROP1 (Homo sapiens, UniProt O75360 56-141, R99H).
Test [14] addresses ALX3 (Homo sapiens, UniProt O95076 139-225, L168Q).
The target in test [15] is HESX1 (Homo sapiens, UniProt Q9UBX0 95-180, P111T).
Sequence of HESX1 (Homo sapiens, UniProt Q9UBX0 95-180, P111T) (Q9UBX0 95-180 P111T): as the sequence (Q9UBX0 95-180 R109Q) above, with Q15R, P17T counted along it
The target in test [16] is ALX3 (Homo sapiens, UniProt O95076 139-225, L168V).
Sequence of ALX3 (Homo sapiens, UniProt O95076 139-225, L168V) (O95076 139-225 L168V): as the sequence (O95076 139-225 N203Q) above, with L30V, Q65N counted along it
In test [17] the target is PROP1 (Homo sapiens, UniProt O75360 56-141, F88S).
Sequence of PROP1 (Homo sapiens, UniProt O75360 56-141, F88S) (O75360 56-141 F88S): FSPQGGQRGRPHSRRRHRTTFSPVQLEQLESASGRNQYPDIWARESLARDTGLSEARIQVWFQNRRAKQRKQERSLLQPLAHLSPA
Test [18] addresses HESX1 (Homo sapiens, UniProt Q9UBX0 95-180, F115L).
Test [19] has as its target ALX3 (Homo sapiens, UniProt O95076 139-225, N203S).

Sequence of HESX1 (Homo sapiens, UniProt Q9UBX0 95-180, R165K) (Q9UBX0 95-180 R165K): as the sequence (Q9UBX0 95-180 R109Q) above, with Q15R, R71K counted along it
Sequence of ALX1 (Homo sapiens, UniProt Q15699 118-204, L144V) (Q15699 118-204 L144V): as the sequence (Q15699 118-204 L144R) above, with R27V counted along it
Sequence of HOXA4 (Q00056 201-287 R217L): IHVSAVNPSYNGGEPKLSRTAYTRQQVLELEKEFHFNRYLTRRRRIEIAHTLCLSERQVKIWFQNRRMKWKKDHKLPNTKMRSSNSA
Sequence of ALX3 (Homo sapiens, UniProt O95076 139-225) (O95076 139-225): as the sequence (O95076 139-225 N203Q) above, with Q65N counted along it
Sequence of HESX1 (Homo sapiens, UniProt Q9UBX0 95-180) (Q9UBX0 95-180): as the sequence (Q9UBX0 95-180 R109Q) above, with Q15R counted along it
Sequence of PROP1 (Homo sapiens, UniProt O75360 56-141, R99H) (O75360 56-141 R99H): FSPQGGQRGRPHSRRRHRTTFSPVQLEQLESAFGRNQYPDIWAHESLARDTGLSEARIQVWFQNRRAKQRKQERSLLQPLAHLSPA
Sequence of ALX3 (Homo sapiens, UniProt O95076 139-225, L168Q) (O95076 139-225 L168Q): as the sequence (O95076 139-225 N203Q) above, with L30Q, Q65N counted along it
Sequence of HOXB4 (Homo sapiens, UniProt P17483 148-234) (P17483 148-234): as the sequence (P17483 148-234 V174I) above, with I27V counted along it
Sequence of ALX3 (Homo sapiens, UniProt O95076 139-225, N203S) (O95076 139-225 N203S): as the sequence (O95076 139-225 N203Q) above, with Q65S counted along it
Sequence of HESX1 (Homo sapiens, UniProt Q9UBX0 95-180, F115L) (Q9UBX0 95-180 F115L): as the sequence (Q9UBX0 95-180 R109Q) above, with Q15R, F21L counted along it
Sequence of SHOX (Homo sapiens, UniProt O15266 103-189) (O15266 103-189): as the sequence (O15266 103-189 R173C) above, with C71R counted along it

In the case of CTAATTAG, the binding signal with HESX1 [1] is 14 upbm affinity estimate (log intensity, higher = more binding, comparable within an allelic series); in the test with HOXB4 [2] it was 13.6 upbm affinity estimate (log intensity, higher = more binding, comparable within an allelic series); with SHOX [3], 13.6 upbm affinity estimate (log intensity, higher = more binding, comparable within an allelic series); with HESX1 [4], 13.7 upbm affinity estimate (log intensity, higher = more binding, comparable within an allelic series); in the test with HOXA4 it was 12.6 upbm affinity estimate (log intensity, higher = more binding, comparable within an allelic series); with HOXB4 [5], 14.2 upbm affinity estimate (log intensity, higher = more binding, comparable within an allelic series). The binding signal in the test with ALX1 [6] was 12.5 upbm affinity estimate (log intensity, higher = more binding, comparable within an allelic series); in the test with ALX3 [7] it was 8.69 upbm affinity estimate (log intensity, higher = more binding, comparable within an allelic series); in the test with SHOX [8] it was 11.1 upbm affinity estimate (log intensity, higher = more binding, comparable within an allelic series); with ALX1 [9], 12.1 upbm affinity estimate (log intensity, higher = more binding, comparable within an allelic series); with ALX3 [10] it was 13 upbm affinity estimate (log intensity, higher = more binding, comparable within an allelic series); in the test with PROP1 [11], 12.4 upbm affinity estimate (log intensity, higher = more binding, comparable within an allelic series). The binding signal with HESX1 [12] was 10.9 upbm affinity estimate (log intensity, higher = more binding, comparable within an allelic series); with PROP1 [13], 12.6 upbm affinity estimate (log intensity, higher = more binding, comparable within an allelic series); in the test with ALX3 [14], 11.6 upbm affinity estimate (log intensity, higher = more binding, comparable within an allelic series); with HESX1 [15], 12.5 upbm affinity estimate (log intensity, higher = more binding, comparable within an allelic series); with ALX3 [16] it was 11.3 upbm affinity estimate (log intensity, higher = more binding, comparable within an allelic series); in the test with PROP1 [17] it was 8.3 upbm affinity estimate (log intensity, higher = more binding, comparable within an allelic series). For the same sequence, the binding signal with HESX1 [18] was 8.53 upbm affinity estimate (log intensity, higher = more binding, comparable within an allelic series); with ALX3 [19], 8.81 upbm affinity estimate (log intensity, higher = more binding, comparable within an allelic series).

As to ACAATTAA, the binding signal in the test with HESX1 [1] was 12.1 upbm affinity estimate (log intensity, higher = more binding, comparable within an allelic series); with HOXB4 [2] it was 13 upbm affinity estimate (log intensity, higher = more binding, comparable within an allelic series); with SHOX [3], 11.6 upbm affinity estimate (log intensity, higher = more binding, comparable within an allelic series); with HESX1 [4], 12.2 upbm affinity estimate (log intensity, higher = more binding, comparable within an allelic series); with HOXA4, 12 upbm affinity estimate (log intensity, higher = more binding, comparable within an allelic series); in the test with HOXB4 [5], 13.7 upbm affinity estimate (log intensity, higher = more binding, comparable within an allelic series). Also, the binding signal was 11.4 upbm affinity estimate (log intensity, higher = more binding, comparable within an allelic series) in the test with ALX1 [6]; 8.46 upbm affinity estimate (log intensity, higher = more binding, comparable within an allelic series) in the test with ALX3 [7]; 9.44 upbm affinity estimate (log intensity, higher = more binding, comparable within an allelic series) in the test with SHOX [8]; 11.1 upbm affinity estimate (log intensity, higher = more binding, comparable within an allelic series) with ALX1 [9]; 12.3 upbm affinity estimate (log intensity, higher = more binding, comparable within an allelic series) with ALX3 [10]; 11.2 upbm affinity estimate (log intensity, higher = more binding, comparable within an allelic series) in the test with PROP1 [11]. The binding signal in the test with HESX1 [12] is 8.86 upbm affinity estimate (log intensity, higher = more binding, comparable within an allelic series); in the test with PROP1 [13] it was 11.1 upbm affinity estimate (log intensity, higher = more binding, comparable within an allelic series); with ALX3 [14], 10.4 upbm affinity estimate (log intensity, higher = more binding, comparable within an allelic series); with HESX1 [15] it was 10.8 upbm affinity estimate (log intensity, higher = more binding, comparable within an allelic series); with ALX3 [16], 9.93 upbm affinity estimate (log intensity, higher = more binding, comparable within an allelic series); in the test with PROP1 [17] it was 7.71 upbm affinity estimate (log intensity, higher = more binding, comparable within an allelic series). Further, the binding signal was 7.77 upbm affinity estimate (log intensity, higher = more binding, comparable within an allelic series) with HESX1 [18] and 8.59 upbm affinity estimate (log intensity, higher = more binding, comparable within an allelic series) with ALX3 [19].

In the case of ACCAATTA, the binding signal in the test with HESX1 [1] was 13.7 upbm affinity estimate (log intensity, higher = more binding, comparable within an allelic series); with SHOX [3] it was 12.7 upbm affinity estimate (log intensity, higher = more binding, comparable within an allelic series); with HESX1 [4], 13.6 upbm affinity estimate (log intensity, higher = more binding, comparable within an allelic series); with HOXB4 [5], 13.6 upbm affinity estimate (log intensity, higher = more binding, comparable within an allelic series); in the test with ALX1 [6], 12.1 upbm affinity estimate (log intensity, higher = more binding, comparable within an allelic series); with ALX3 [7] it was 8.43 upbm affinity estimate (log intensity, higher = more binding, comparable within an allelic series). For the same sequence, the binding signal with SHOX [8] is 10.4 upbm affinity estimate (log intensity, higher = more binding, comparable within an allelic series); in the test with ALX1 [9], 11.7 upbm affinity estimate (log intensity, higher = more binding, comparable within an allelic series); with ALX3 [10], 12.8 upbm affinity estimate (log intensity, higher = more binding, comparable within an allelic series); with PROP1 [11], 12 upbm affinity estimate (log intensity, higher = more binding, comparable within an allelic series); in the test with HESX1 [12], 10.8 upbm affinity estimate (log intensity, higher = more binding, comparable within an allelic series); with PROP1 [13], 12.3 upbm affinity estimate (log intensity, higher = more binding, comparable within an allelic series). Also, the binding signal with ALX3 [14] is 11.1 upbm affinity estimate (log intensity, higher = more binding, comparable within an allelic series); with HESX1 [15], 12.3 upbm affinity estimate (log intensity, higher = more binding, comparable within an allelic series); in the test with ALX3 [16] it was 10.7 upbm affinity estimate (log intensity, higher = more binding, comparable within an allelic series); with PROP1 [17], 7.81 upbm affinity estimate (log intensity, higher = more binding, comparable within an allelic series); in the test with HESX1 [18] it was 8.41 upbm affinity estimate (log intensity, higher = more binding, comparable within an allelic series); with ALX3 [19] it was 8.62 upbm affinity estimate (log intensity, higher = more binding, comparable within an allelic series).

For the sequence GGCAATTA, the binding signal is 12.3 upbm affinity estimate (log intensity, higher = more binding, comparable within an allelic series) with HESX1 [1]; 13.1 upbm affinity estimate (log intensity, higher = more binding, comparable within an allelic series) with HOXB4 [2]; 11.7 upbm affinity estimate (log intensity, higher = more binding, comparable within an allelic series) with SHOX [3]; 12.4 upbm affinity estimate (log intensity, higher = more binding, comparable within an allelic series) with HESX1 [4]; 12.1 upbm affinity estimate (log intensity, higher = more binding, comparable within an allelic series) in the test with HOXA4; 13.6 upbm affinity estimate (log intensity, higher = more binding, comparable within an allelic series) with HOXB4 [5]. For the same sequence, the binding signal was 11.4 upbm affinity estimate (log intensity, higher = more binding, comparable within an allelic series) with ALX1 [6]; 8.35 upbm affinity estimate (log intensity, higher = more binding, comparable within an allelic series) with ALX3 [7]; 9.38 upbm affinity estimate (log intensity, higher = more binding, comparable within an allelic series) with SHOX [8]; 11 upbm affinity estimate (log intensity, higher = more binding, comparable within an allelic series) in the test with ALX1 [9]; 12.2 upbm affinity estimate (log intensity, higher = more binding, comparable within an allelic series) in the test with ALX3 [10]; 11.1 upbm affinity estimate (log intensity, higher = more binding, comparable within an allelic series) in the test with PROP1 [11]. Moreover, the binding signal is 8.87 upbm affinity estimate (log intensity, higher = more binding, comparable within an allelic series) with HESX1 [12]; 11.3 upbm affinity estimate (log intensity, higher = more binding, comparable within an allelic series) with PROP1 [13]; 10.3 upbm affinity estimate (log intensity, higher = more binding, comparable within an allelic series) with ALX3 [14]; 10.9 upbm affinity estimate (log intensity, higher = more binding, comparable within an allelic series) with HESX1 [15]; 9.79 upbm affinity estimate (log intensity, higher = more binding, comparable within an allelic series) with ALX3 [16]; 7.46 upbm affinity estimate (log intensity, higher = more binding, comparable within an allelic series) with PROP1 [17]. Also, the binding signal with HESX1 [18] is 7.6 upbm affinity estimate (log intensity, higher = more binding, comparable within an allelic series); with ALX3 [19], 8.36 upbm affinity estimate (log intensity, higher = more binding, comparable within an allelic series).

Consider TAATTGCA, for which the binding signal with HESX1 [1] was 12 upbm affinity estimate (log intensity, higher = more binding, comparable within an allelic series); in the test with SHOX [3], 11.4 upbm affinity estimate (log intensity, higher = more binding, comparable within an allelic series); in the test with HESX1 [4], 12.1 upbm affinity estimate (log intensity, higher = more binding, comparable within an allelic series); with HOXA4, 11.9 upbm affinity estimate (log intensity, higher = more binding, comparable within an allelic series); with SHOX [8], 9.1 upbm affinity estimate (log intensity, higher = more binding, comparable within an allelic series); with PROP1 [11], 11.1 upbm affinity estimate (log intensity, higher = more binding, comparable within an allelic series). In addition, the binding signal was 8.74 upbm affinity estimate (log intensity, higher = more binding, comparable within an allelic series) with HESX1 [12]; 11.1 upbm affinity estimate (log intensity, higher = more binding, comparable within an allelic series) with PROP1 [13]; 10.2 upbm affinity estimate (log intensity, higher = more binding, comparable within an allelic series) with ALX3 [14]; 10.6 upbm affinity estimate (log intensity, higher = more binding, comparable within an allelic series) in the test with HESX1 [15]; 7.7 upbm affinity estimate (log intensity, higher = more binding, comparable within an allelic series) with PROP1 [17]; 7.5 upbm affinity estimate (log intensity, higher = more binding, comparable within an allelic series) with HESX1 [18].
